High-throughput results: PubChem BioAssay, National Center for Advancing Translational Sciences (NCATS)
Shown are actives, neighbours in structure and some others; about 7.1% of the full set was active somewhere.
PINK1 expr mod: changes PINK1 expression | PINK1 immunofluorescence, high-content cytometry, 24 h | Potency, µM (titrated, usually from 76.6 µM), for the others: top-dose activation (PINK1 increase), hits mostly activators | hit rate 0.2% among 410,000; active means well fitted activation curve with a large enough effect; inconclusive means small, poorly fitted or top-dose-only effect; cell line not stated here; further: potency means the concentration at half of the fitted maximal effect; % of control where 0% means no effect; nearly all actives have a fitted effect of over 65% in size
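PINK1 protein, normally rapidly degraded, was detected by immunofluorescence after 24 hour compound treatment of a stable cell line. Titration data (5 concentrations) came from laser-scanning cytometry, with CCCP-treated wells as controls.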
MCF10A rerep: inducers of DNA re-replication in MCF 10A breast cells; hit rate 2.9% among 350,000; MCF 10A DNA re-replication, Hoechst nuclear intensity, 48 h; AID 624296; Potency, µM (top dose mostly 46.1 µM), for the others: top-dose activity, positive = re-replication, actives largely listed as activators; further: potency means the concentration at half of the fitted maximal effect; % of control where 0% means no effect; nearly all actives have a fitted effect of over 50% in size
IL-1B inflam inh: inflammasome signaling inhibition, IL-1 beta readout. THP-1 LPS/ATP IL-1B secretion, AlphaLISA, 16 h; stronger effect = lower value. activity change, % at 57.5 µM. hit rate 4.7% among 360,000; in the data active means activity change below about -50%; inconclusive means mostly about -30% to -49%; further: on the % scale 0 is the no-effect control and ±100 the full control effect
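THP-1 cells pretreated 1 hr with compounds (up to 57.5 uM final), then stimulated with LPS (250 ng/mL final) plus ATP (1.25 mM final); secreted IL-1B measured by AlphaLISA after 16 hr, decreased signal indicating inhibition.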
SW480 rereplic: induces DNA re-replication in SW480 colon adenocarcinoma cells. SW480 DNA re-replication, Hoechst DNA content imaging, 48 h. Potency, µM (titrated, usually from 46.1 µM), for the others: top-dose re-replication activation, most hits filed as activators. hit rate 1.8% among 340,000; further: potency means the concentration at half of the fitted maximal effect; % of control where 0% means no effect; nearly all actives have a fitted effect of over 55% in size
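Hoechst fluorescence of nuclei (405 nm excitation, 500-530 nm emission) measured by plate-scanning imager after 48 hr compound exposure at 37 C; re-replication scored as increased number of nuclei with elevated intensity.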
ATXN2 expr inh: ATXN2 expression inhibition. Potency, µM (highest dose often 57 µM), inactives show at the top dose activity change, negative = inhibition, most hits filed as inhibitors. HEK-293 ATXN2-luciferase reporter, luminescence, 24 h. hit rate 0.72% among 360,000. AID 1745845; further: potency means the concentration at half of the fitted maximal effect; on the % scale 0 is the no-effect control and ±100 the full control effect; nearly all actives have a fitted effect of over 55% in size
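qHTS (up to 57 uM final) was run with 24 h compound exposure of reporter cells at 37 °C. Each well was multiplexed: SteadyGlo luminescence measured ATXN2-luciferase expression after a fluorogenic Gly-Phe-AFC viability readout (25 uM final).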
ATXN viability: viability counter-screen for ATXN expression inhibitors; S2 cells (HEK-293 line with an ATXN2-luciferase reporter) viability, CellTiter-Fluor protease fluorescence, 24 h; Potency, µM (series often up to 56.7 µM), most hits filed as cytotoxic; hit rate 0.49% among 400,000; AID 651635; further: potency means the concentration at half of the fitted maximal effect; nearly all actives have a fitted effect of over 40% in size
* hit, by the source's call; i = inactive; ? = inconclusive; / = no result shown. Unless noted, the call rests on the fitted dose curve; in most records, active means well fitted curve in the direction sought with a large enough effect; inconclusive means small, poorly fitted or top-dose-only effect, or another doubt; inactive means no such curve, though single readings can be large; an effect the other way counts as inactive or inconclusive.

SMILES | PINK1 expr mod | MCF10A rerep | IL-1B inflam inh | SW480 rereplic | ATXN2 expr inh | ATXN viability
O=C(COc1ccc(S(=O)(=O)NC2CCCCC2)cc1)Nc1ccc(C(F)(F)F)cc1 | 3.5% | / | / | / | -13.6% | ?
CCOc1ccccc1NC(=O)c1cc2cc(C)ccc2n1C | 4.4% | / | / | / | 13.4% | i
CN1CCc2c(sc(NC(=O)c3ccc(S(=O)(=O)N4CCCC4)cc3)c2C(N)=O)C1 | 7.2% | 13.9% | 0.0 | 1.2% | -27.0% | i
Cc1cccn2c(=O)c(C(=O)NCCc3ccc(S(N)(=O)=O)cc3)c(O)nc12 | -0.7% | / | / | / | -1.3% | i
Cc1ccc(NS(=O)(=O)c2ccc(Cl)c(NC(=S)NC(=O)C3CCCCC3)c2)cc1Cl | -2.9% | 8.2µM* | -76.9* | -66.1% | ? | ?
O=C(/C=C/c1cccs1)Nc1nccs1 | 1.2% | ? | 42.0 | 2.6% | / | i
CCC1C(=O)NCCN1Cc1ccc2c(c1)CN(Cc1ccc3c(c1)OCCO3)CCO2 (stereo unspecified) | -0.8% | / | / | / | / | i
COc1ccc2c(c1)CC(NC(=O)Nc1ccc(NC(C)=O)cc1)CO2 (stereo unspecified) | 0.9% | / | / | / | / | /
COC(=O)c1cccc(NC(=S)Nc2ccccc2Cl)c1 | 3.1% | 2.6% | 1.0 | 0.2% | 4.8% | i
Cc1ccc(S(=O)(=O)N(C)C[C@@H]2Oc3ccc(NC(=O)CCC(F)(F)F)cc3CC(=O)N([C@@H](C)CO)C[C@@H]2C)cc1 | 6.0% | 3.66µM* | 46.3 | 3.66µM* | -14.3% | i
COc1ccc(N2CCN(CCC(=O)c3ccc4ccccc4c3)CC2)cc1 | -0.9% | 10.3µM* | ? | ? | -8.2% | i
CC1(C)C(=O)N(CC(=O)Nc2cccc(F)c2)c2ccc(S(=O)(=O)N3CCCCC3)cc21 | 2.9% | / | / | / | -9.0% | ?
Cc1ccc(-c2csc(/C=C3/SC(C)C(=O)N3CC(=O)Nc3ccccc3F)n2)cc1 (stereo unspecified) | 4.4% | 20.6µM* | 0.1 | ? | -11.6% | i
COC(=O)COc1cc(C)cc2oc(=O)c(CC(=O)OC)c(C)c12 | 0.1% | 3.0% | -9.5 | 0.5% | 5.4% | i
CCCN1CCc2c(sc(NC(=O)C3CCN(S(=O)(=O)c4cccs4)CC3)c2C(N)=O)C1 | 2.1% | 2.2% | -62.2* | -392.1% | -10.9% | i
Cc1cc2nc(CCN(C(=S)NCC3CCCO3)C3CCCC3)[nH]c2cc1C (stereo unspecified) | -1.4% | 20.6% | -52.4* | 73.1% | 14.1% | ?
Cc1ccc(NC(=O)C2CCCC2)cc1Cl | 0.6% | 4.3% | -24.2 | 6.2% | 9.3% | i
Cc1ccc(NC(=O)C2=C(C(=O)O)CCCC2)cc1Br | 0.6% | 4.9% | -4.9 | 8.2µM* | -0.8% | ?
O=C1CSC(c2cccs2)N1c1ccccc1 (stereo unspecified) | / | -2.6% | 21.6 | -2.1% | -9.0% | i
O=C1N=C(N2CCOCC2)S/C1=C/c1cc2c(cc1[N+](=O)[O-])OCO2 | 2.1% | ? | -99.8* | -64.9% | 47.0% | i
CCN(CC)C(=O)[C@H]1CC(CC(=O)NCCCOC)C(=O)N2CCc3c([nH]c4ccccc34)[C@]12C (stereo partly specified) | -0.1% | -3.0% | 20.8 | ? | -3.3% | i
CC(C)Oc1ccc(CNC(=O)CN2C(=O)c3cccnc3Oc3ccc(Cl)cc32)cc1 | 0.5% | / | / | / | / | /
S=C(NN=Cc1ccccn1)N(Cc1ccccn1)Cc1ccccn1 | 19.4% | 13µM* | 58.7 | 5.8µM* | 7.94µM* | ?
COCCN(C(=O)COC(=O)/C=C/c1nc2ccccc2s1)c1c(N)n(Cc2ccccc2)c(=O)[nH]c1=O | 1.0% | ? | -95.6* | -319.6% | 11.9% | i
C=CCNc1nc(NCCOc2ccccc2Cl)c2sc(-c3ccccc3)cc2n1 | ? | / | -110.9* | / | ? | ?
C[C@@]12C(=O)Nc3cc(F)ccc3C(=O)N1[C@H]1c3cc(Br)ccc3OC[C@@H]1[C@@H]2c1ccccc1 | 3.0% | 7.31µM* | -28.1 | ? | -26.6% | i
O=C(NCC1CCCO1)c1cc2ccccc2nc1Cl (stereo unspecified) | 0.1% | 0.731µM* | 3.7 | -45.5% | 6.1% | i
